Consider 47 compounds from PubChem BioAssay AID1851 (National Center for Advancing Translational Sciences (NCATS), 2009).

In all, about 16,000 compounds went through this assay and about 5,700 (36%) were called active. Inconclusive results (about 24%) are left out. The list shows a part of the results. A number with no mark means an inactive call. The call rests on the fitted dose curve; in most records, active means well fitted curve in the direction sought with a large enough effect; inconclusive means small, poorly fitted or top-dose-only effect, or effect the other way; inactive means no such curve, though single readings can be large or run the other way.
On the % scale 0 is the no-effect control and ±100 the full control effect.

Chain of Cytochrome P450 1A2 (Homo sapiens) (P05177 whole entry, looked up): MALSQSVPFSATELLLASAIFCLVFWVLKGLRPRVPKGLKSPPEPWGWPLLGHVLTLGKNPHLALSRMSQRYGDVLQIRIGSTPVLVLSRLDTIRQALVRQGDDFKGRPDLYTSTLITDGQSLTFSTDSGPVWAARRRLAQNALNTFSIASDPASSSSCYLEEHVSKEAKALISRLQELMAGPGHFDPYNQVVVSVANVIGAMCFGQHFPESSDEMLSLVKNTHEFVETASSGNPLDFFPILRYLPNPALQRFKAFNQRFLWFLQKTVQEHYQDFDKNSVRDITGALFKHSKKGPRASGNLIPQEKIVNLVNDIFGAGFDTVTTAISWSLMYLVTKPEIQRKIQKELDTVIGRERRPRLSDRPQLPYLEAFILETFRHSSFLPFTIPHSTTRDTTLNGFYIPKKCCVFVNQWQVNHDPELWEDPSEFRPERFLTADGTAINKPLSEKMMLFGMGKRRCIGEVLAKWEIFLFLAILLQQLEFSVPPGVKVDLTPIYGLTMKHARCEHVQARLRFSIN

This assay has as its target Cytochrome P450 1A2 (Homo sapiens) (UniProt P05177). Description: Cytochrome panel assay with activity outcomes. The conditions noted are these: recombinant CYP, pro-luciferin dealkylation, luminescence, p450-cyp1a2; series mostly up to 57.1 µM; activity, negative = inhibition: at the top concentration.
As for `Nc1nc(-c2cccnc2)cc(-c2cc(-c3cccnc3)nc(N)n2)n1`, the activity, negative = inhibition was -15.9% [at 2.29 µM]. As to `O=C(O)[C@H]1C[C@H](C(=O)O)N1`, the “activity, negative = inhibition” value is -1.37%. What is called AC50 is the concentration at which the activity in the assay is half-maximal. Take `Cc1nc2cnc(Nc3ccccc3)nc2n(C)c1=O`: the half-maximal activity concentration (AC50) was 1.26 µM (active). For the compound `CO[C@H]1COC(=O)[C@H]2CCCN2C(=O)C/C=C\[C@@H](C)[C@H](OC)COC(=O)[C@@H](OCc2ccccc2)/C=C\[C@@H]1C`, the activity, negative = inhibition was -3.46% [at 11.4 µM]. In the case of `COc1cccc(C(=O)N(Cc2ccccc2)Cc2cc3cc4c(cc3[nH]c2=O)OCCO4)c1`, the concentration at half-maximal activity (AC50) was 14.1 µM (active). On to `C#CC[N+](CC)(CC)CC#Cc1cccc(Cl)c1`, for which the “activity, negative = inhibition” value is -7.67%.

In the case of `Cc1noc(C)c1C(=O)N1CCC2(CC1)CN(c1ccccc1)C2`, the “activity, negative = inhibition” value is -18.7%. For `CCOC(=O)c1cc(C#N)c(Oc2ccccc2OC)nc1-c1ccccc1`, the concentration at half-maximal activity (AC50) was 0.708 µM (active). With `CSCC[C@@H]1NC(=O)C/C=C\[C@@H](C)COC(=O)[C@H](C)COC1=O`, the activity, negative = inhibition is -2.99% [at 11.4 µM]. As to `CC(C)=NO[C@@H](C)CN1CCCCc2nc(C)c(C)cc21`, the activity, negative = inhibition was -10.5% [at 11.4 µM]. Turning to `COc1ccccc1CN1CCC2(CC1)CCN(C(=O)c1ccco1)CC2`, the “activity, negative = inhibition” value is -0.397%. Turning to `COc1ccc(NC(=O)C2c3cc(OC)c(OC)cc3C(=O)N(C)C2c2cccnc2)cc1OC` (configuration not stated), the “activity, negative = inhibition” value was -41.4%. As to `CCc1ccc(C(C(=O)NCc2ccc(OC)cc2)N(CCOC)C(=O)Cc2cccs2)cc1` (configuration not stated), the “activity, negative = inhibition” value is -19.9%. For `COC(=O)[C@@H]1C[C@H]1[C@@H](NC(=O)c1cccnc1)c1ccccc1`, the AC50 was 12.6 µM (active).

For the compound `CC(=O)OC1COC(N2CCc3cc([N+](=O)[O-])ccc32)C(OC(C)=O)C1OC(C)=O` (configuration not stated), the “activity, negative = inhibition” value is 0.819%. With `N#Cc1ccc(C2=NC(C(F)(F)F)(C(F)(F)F)c3c(n(Cc4ccco4)c(=O)[nH]c3=O)N2)cc1`, the “activity, negative = inhibition” value was -5.04%.

For the compound `CCCn1c(=O)c2[nH]c(C3CCCC3)nc2n(CCC)c1=O`, the AC50 is 0.251 µM (active). As to `COc1cccc(Cn2c(=O)c(-c3ccc(Cl)cc3)nc3cnc(N4CCN(C)CC4)nc32)c1`, the “activity, negative = inhibition” value was -16.3%. For `Cc1nc2cnc(N(C)C)nc2n(Cc2ccc(F)cc2)c1=O`, the AC50 was 2 µM (active). As for `OCCN(Cc1ccccc1)Cc1cccc(Cl)c1Cl`, the concentration at half-maximal activity (AC50) is 5.62 µM (active). Take `CC(=O)[C@H]1CC[C@H]2[C@@H]3C=CC4=CC(=O)CC[C@@]4(C)[C@H]3CC[C@]12C`: the activity, negative = inhibition was -8.55% [at 25.6 µM]. On the same count and under the same terms, the value for `c1ccc2c(CC3NCCN3)cccc2c1` was -7.37% [at 11.4 µM].

Take `Cc1nn(C)c(C(=O)NNC(=S)Nc2ccc(Cl)cc2)c1[N+](=O)[O-]`: the “activity, negative = inhibition” value is -6.63%. Same read-out and setting: with `CS[C@@H](CC(=O)O)C(=O)O` the figure was 6.13% [at 11.4 µM]. Still for that read-out and setting: with `CN(C(=O)Cn1nnc(-c2cccc(C(F)(F)F)c2)n1)C1CCCCC1` the figure was -15.3%. As for `COc1ccc(-n2c(=O)c(-c3cccs3)nc3cnc(Nc4cccc(OC)c4)nc32)cc1`, the “activity, negative = inhibition” value is -19.5%.

Consider `c1ccc2nc(-c3ccncc3)ccc2c1`, for which the AC50 was 1 µM (active). Turning to `COc1ccc(-n2c(-c3ccccc3)nc(=S)c3c2CCCC3)cc1`, the “activity, negative = inhibition” value is -27.9%.

Turning to `COc1ccc(NC(=O)COC(=O)c2c3c(nc4ccccc24)CCCC3)cc1`, the concentration at half-maximal activity (AC50) was 7.08 µM (active).

With `COc1cc(OC)c2cc(-c3ccncc3)cnc2c1`, the half-maximal activity concentration (AC50) was 0.2 µM (active). Turning to `O=C(O)CSSCC(=O)O`, the activity, negative = inhibition was -2.44% [at 11.4 µM]. Still for that read-out and setting: with `COc1cc(-c2[o+]c3cc(O)cc(O)c3cc2O)cc(O)c1O` the figure was -19.9% [at 2.29 µM]; with `Nc1ncnc2c1nc(Br)n2[C@@H]1O[C@H]2COP(=O)(O)O[C@@H]2[C@H]1O`, -8.7%. As for `NC(=O)c1ccc([N+](=O)[O-])cc1SCc1ccccc1`, the concentration at half-maximal activity (AC50) was 8.91 µM (active). The same measure, in the same setting: with `O=C(N/N=C/c1ccc(Cl)cc1Cl)c1cccc(F)c1` the figure was 1.78 µM (active). In the case of `COc1cccc(Nc2ncc3ncc(=O)n(CCC#N)c3n2)c1`, the concentration at half-maximal activity (AC50) was 1 µM (active). Still for that read-out and setting: with `Cc1cccc(NC(=O)CSc2nnnn2C)n1` the figure was 14.1 µM (active); with `Clc1cc2c(c(CSC3=NCN(CC4CC4)CN3)c1)OCOC2`, 3.16 µM (active). Regarding `O=c1c2ccccc2nnn1CSc1nnc(COc2ccc(Cl)cc2)n1Cc1ccco1`, the AC50 was 3.16 µM (active).

Consider `O=C(Nc1cccc(NC(=O)c2ccc(-c3cccc(Br)c3)o2)c1)c1ccco1`, for which the AC50 was 3.16 µM (active). The same measure, in the same setting: with `CSc1nncn1/N=C/c1ccc2c(c1)OCO2` the figure was 4.47 µM (active). `Cc1noc(C)c1-c1nccc(NCc2ccccc2)n1`: the AC50 is 0.794 µM (active). As to `CCOc1cc(CNc2ccc(OC)cc2)cc(Br)c1OCC(=O)NC(C)(C)C`, the AC50 is 11.2 µM (active). For the compound `CCCC[C@@H]1C[C@H]1C(NC(=O)c1ccccc1)c1ccccc1` (some centres not stated), the AC50 is 2.51 µM (active).

For `O=[N+]([O-])c1ccc([C@@H](Nc2ccccc2)c2ccc3cccnc3c2O)cc1`, the activity, negative = inhibition was -21.3% [at 2.29 µM]. On the same count and under the same terms, the value for `CC1Cc2ccccc2N1C(=O)C1CCCCN1S(=O)(=O)c1ccccc1` (configuration not stated) was -7.61%. For `CC(C)CO/N=C1/[C@H]2O[C@@H]2[C@@H](O)[C@H]2[C@H]1CCn1c(=O)n(-c3ccccc3)c(=O)n12`, the activity, negative = inhibition was -6.37% [at 11.4 µM].
